Source: ChEMBL document CHEMBL1201862, “PubChem BioAssay data set” (2004)
Hit rate of the full screen: of about 310,000 compounds, about 17,000 (5.5%) were called active. Inconclusive results (about 11%) are left out. This is one part of a sample in which actives are shown more often than they occur. The rule behind the calls is not given here.

Each molecule was assayed against T1, Nuclear receptor ROR-gamma (Mus musculus) (UniProt P51450) (assay: qHTS for inhibitors of ROR gamma transcriptional activity.).
T1 sequence (whole entry): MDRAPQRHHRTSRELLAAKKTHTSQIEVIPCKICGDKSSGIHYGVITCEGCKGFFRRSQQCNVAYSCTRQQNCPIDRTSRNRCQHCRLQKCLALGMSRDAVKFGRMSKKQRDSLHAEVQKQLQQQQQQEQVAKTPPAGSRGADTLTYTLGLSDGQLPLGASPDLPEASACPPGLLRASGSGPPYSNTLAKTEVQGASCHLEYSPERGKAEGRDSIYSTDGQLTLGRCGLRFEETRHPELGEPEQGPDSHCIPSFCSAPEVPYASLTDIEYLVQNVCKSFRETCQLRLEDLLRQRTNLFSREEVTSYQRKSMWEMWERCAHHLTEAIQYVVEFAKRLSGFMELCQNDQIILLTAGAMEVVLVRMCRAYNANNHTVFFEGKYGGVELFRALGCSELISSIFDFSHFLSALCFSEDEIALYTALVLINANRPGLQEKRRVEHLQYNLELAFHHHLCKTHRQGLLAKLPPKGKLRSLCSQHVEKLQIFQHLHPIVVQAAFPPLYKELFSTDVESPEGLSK
Assay type: functional

SMILES	Potency
O=C(/C=C/c1ccc(Cl)cc1)c1cccs1	15.8 µM (active)
COc1ccccc1/C=C/C(=O)c1cccs1	25.1 µM (active)
c1ccc(-n2ncc3c(NCc4cccnc4)ncnc32)cc1	501 µM (active)
